Screens deposited in PubChem BioAssay by National Center for Advancing Translational Sciences (NCATS).
TDP1 cell CPT = DT40-hTDP1 cell growth loss with CPT | AID 686979 | chicken DT40 Tdp1-/-;hTDP1 cells + 20 nM CPT, ATP luminescence, 48 h | Potency, µM (top dose mostly 46.2 µM), for inactives: at the top dose activity change, negative = growth inhibition, most hits filed as inhibitors | 12% of 420,000 active; also: potency is read from the fitted curve at half-maximal effect; % is scaled to controls: 0 for no effect and ±100 for the full control effect; nearly all actives have a fitted effect of over 55% in size
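Chicken DT40 Tdp1-/- cells complemented with human TDP1, 400 cells/well, exposed to compounds plus 20 nM camptothecin for at least 48 h at 37 C; viability read as ATP content by CellTiter-Glo luminescence.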
HepG2 viability = counter-screen for TGF-b inhibitors: cytotoxicity in HepG2 cells | Potency, µM (series often up to 46.1 µM), without a hit: top-dose activity change, negative = cytotoxicity, hits mostly cytotoxic | 0.76% of 410,000 active | HepG2 CAGA-GFP viability, ATP luminescence, 18 h; also: potency is read from the fitted curve at half-maximal effect
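CellTiter-Glo luminescence gave cytotoxicity after 18 hours at 37 degrees C. The cells were HepG2 CAGA-GFP in 1% FBS DMEM, stimulated with 500 pg/mL TGF-beta after compound addition. %Activity was normalised to no-cell wells (complete cell-killing) and DMSO (no toxicity), and curves were fitted and classified.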
S-ASM inh = human S-ASM enzyme inhibition; P17405; placental ASM, HMU-PC fluorogenic substrate, 60 min; Potency, µM (highest dose often 57.5 µM), for the others: top-dose activity change, negative = inhibition, hits mostly inhibitors; 0.006% of 340,000 active; AID 504937; also: potency is read from the fitted curve at half-maximal effect
Target sequence (P17405 47-631 limits assumed): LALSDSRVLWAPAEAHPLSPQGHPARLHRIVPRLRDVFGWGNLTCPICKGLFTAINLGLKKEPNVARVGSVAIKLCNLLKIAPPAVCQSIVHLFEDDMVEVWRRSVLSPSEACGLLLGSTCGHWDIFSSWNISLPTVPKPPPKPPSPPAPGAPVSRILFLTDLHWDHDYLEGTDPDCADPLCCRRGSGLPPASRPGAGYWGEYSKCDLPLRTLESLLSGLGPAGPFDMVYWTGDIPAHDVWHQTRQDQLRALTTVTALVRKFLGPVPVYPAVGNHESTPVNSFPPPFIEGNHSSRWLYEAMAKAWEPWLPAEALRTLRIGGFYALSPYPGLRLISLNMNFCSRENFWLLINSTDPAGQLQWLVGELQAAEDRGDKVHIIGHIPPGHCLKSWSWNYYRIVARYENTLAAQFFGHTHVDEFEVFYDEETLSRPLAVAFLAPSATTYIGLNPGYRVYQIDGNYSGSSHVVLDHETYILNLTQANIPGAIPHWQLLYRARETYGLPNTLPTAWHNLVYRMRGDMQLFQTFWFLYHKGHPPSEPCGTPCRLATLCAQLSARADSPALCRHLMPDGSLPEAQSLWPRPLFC
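Steps: dispense placental human ASM, pin compound, wait 10 min at room temperature, add HMU-PC0 substrate at 9 uM final, incubate 60 min at 37 °C, add stop solution raising pH to 10, read fluorescence.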
IL1B secr inh = inflammasome signaling inhibition, IL-1 beta readout. THP-1 LPS/ATP IL-1B secretion, AlphaLISA, 16 h; stronger effect = lower value. activity change, % at 57.5 µM. 4.7% of 360,000 active. AID 743279; in the data active = activity change below about -50%; inconclusive = mostly about -30% to -49%; also: % is scaled to controls: 0 for no effect and ±100 for the full control effect
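Secreted IL-1B measured by AlphaLISA bead assay after 16 h compound exposure of THP-1 cells; compounds (final up to 57.5 uM) added 1 h before LPS (250 ng/mL) and ATP (1.25 mM) stimulation; lower signal means less secretion.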
TGFb SMAD3 inh = inhibitors of TGF-b signaling; HepG2 CAGA-GFP TGF-b/SMAD3 reporter, GFP fluorescence, 18 h; TGF-beta stimulated, 500 pg/mL final; AID 588855; 1.2% of 410,000 active; Potency, µM (titrated, usually from 46.1 µM), for inactives: top-dose activity, negative = inhibition, actives largely listed as inhibitors; also: potency is read from the fitted curve at half-maximal effect; % is scaled to controls: 0 for no effect and ±100 for the full control effect; nearly all actives have a fitted effect of over 65% in size
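TGF-beta reporter screen: HEPG2 CAGA-GFP, 1% FBS, 500 pg/mL TGF-beta final, 18 h; per-cell GFP summed per well; curves fitted and categorized by class.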
TDP1 cell noCPT = qHTS for Inhibitors of human tyrosyl-DNA phosphodiesterase 1 (TDP1): qHTS in cells in absence of CPT | AID 686978, 2013 | DT40 Tdp1-/- hTDP1 cells, no CPT, ATP luminescence, 48 h | 15% of 420,000 active | Potency, µM (titrated, usually from 46.2 µM), inactives show top-dose activity change, negative = growth inhibition, hits mostly inhibitors; also: potency is read from the fitted curve at half-maximal effect; % is scaled to controls: 0 for no effect and ±100 for the full control effect; nearly all actives have a fitted effect of over 55% in size
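DT40 Tdp1-/-;hTDP1 cells, no CPT (DMSO vehicle only), 400 cells/well; compounds pin-transferred; ≥48 hr, 37 °C; CellTiter-Glo 30 min RT dark, luminescence read.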
The depositor's hits bear a star; i = inactive; ? = inconclusive; · = no result shown. Sampled rows, rich in hits. Any-hit rate of the full collection: about 19%. Unless noted, calls follow the shape of the dose curve; as a rule, active = well fitted curve in the direction sought with a large enough effect; inconclusive = small, poorly fitted or top-dose-only effect, or another doubt; inactive = no such curve, though single readings can be large; an effect the other way counts as inactive or inconclusive.

SMILES	TDP1 cell CPT	HepG2 viability	S-ASM inh	IL1B secr inh	TGFb SMAD3 inh	TDP1 cell noCPT
O=C(O)c1ccc(N=Cc2c(O)ccc3oc4c(c23)CCCC4)cc1	16µM*	-22%	-6%	70	?	?
COc1ccc(C2=Nn3c(nc4sc(C(=O)Nc5cccc(C)c5)c(C)c4c3=O)SC2)cc1	?	-25%	·	·	-1%	?
CC(CC(=O)Nc1nc2ccccc2[nH]1)c1ccccc1 (stereo unspecified)	?	-34%	1%	-14	?	?
Cc1ccc(N2C(=O)CCSC23C(=O)N(Cc2ccccc2)c2ccccc23)cc1 (stereo unspecified)	?	-56%	·	·	?	16µM*
Cc1c(C#N)c(N=CN(C)C)c(C(=O)c2ccccc2)n1-c1ccc(Br)cc1	18µM*	-6%	0%	0	-4%	?
COc1ccc(/C=C/c2nc3ccccc3c(=O)n2-c2cccc(C(F)(F)F)c2)cc1	5.8µM*	-22%	·	·	?	12µM*
COc1ccccc1OCC(=O)Nc1cc(S(=O)(=O)N2CCCCC2)ccc1N1CCCCC1	23µM*	13%	-2%	-1	-9%	23µM*
Cc1cc(Cl)ccc1OCC(=O)NCC1Cc2cc(-c3cnccn3)ccc2O1 (stereo unspecified)	-3%	·	·	·	·	1%
O=C(c1ccccc1C(=O)N1CCN(c2ccc(F)cc2)CC1)N1CCN(c2ccc(F)cc2)CC1	?	-1%	-3%	-4	?	9.2µM*
COc1ccccc1C(=O)NCCC(=O)NNC(=O)C1COc2ccccc2O1 (stereo unspecified)	-3%	3%	3%	-3	10%	-2%
CCN(CC)c1ccc(NS(=O)(=O)c2ccc(-c3coc(C)n3)cc2)c(C)c1	16µM*	-16%	·	·	?	18µM*
COc1ccc(C(=O)NCCn2ccc3ccccc32)cc1	?	3%	-4%	-16	-12%	?
CC(C)(C)NC(=S)NNC(=O)c1cccc(Br)c1	5.8µM*	-45%	-2%	10	?	6.5µM*
CCCOc1ccc(/C=c2\sc3ncnn3c2=O)cc1	?	9%	-1%	?	22%	?
COc1ccccc1OCC(=O)NNC(=O)c1ccoc1C	15µM*	4%	5%	-9	5%	?
COc1ccc(N(Cc2cc3cccc(C)c3[nH]c2=O)S(=O)(=O)c2ccc(OC)cc2)cc1	?	-12%	-2%	-10	2%	?
CC(=O)Nc1ccc(-c2csc(NC(=O)CCNC(=O)c3ccco3)n2)cc1	-26%	-6%	3%	-17	3%	?
COc1ccc(Cl)cc1-n1c(/C=C/c2cccc3ccccc23)nc2ccccc2c1=O	?	-34%	·	·	?	?
O=C(NC1CCN(Cc2ccccc2)CC1)c1cn(-c2ccccc2)nc1-c1cccnc1	-29%	-2%	-1%	-91*	-2%	-25%
CC(=O)Nc1ccc(S(=O)(=O)NCCc2ccccn2)cc1	2%	1%	4%	21	3%	-2%
C1CCC(CNc2c3c(nc4nnnn24)CCCC3)CC1	?	-4%	3%	-9	16%	12µM*
CC1CC(C)CN(CCCNC(=O)CN2C(=O)CSc3ccc(S(=O)(=O)N4CCOCC4)cc32)C1 (stereo unspecified)	2%	-1%	7%	-4	12%	18%
Nc1ccn([C@@H]2O[C@H](CNS(=O)(=O)c3cc4ccccc4s3)[C@@H](O)[C@H]2O)c(=O)n1	-1%	-7%	·	-15	4%	-4%
O=C(CCNC(=O)C1CCN(S(=O)(=O)c2ccccc2)CC1)NCCc1cccc(F)c1	?	-4%	3%	0	26%	26µM*
COc1ccc(Nc2cc(C(=O)NCCCN3CCN(C)CC3)c3ccccc3n2)cc1	?	-34%	-9%	-17	-2%	-28%
SMILES	TDP1 cell CPT	HepG2 viability	S-ASM inh	IL1B secr inh	TGFb SMAD3 inh	TDP1 cell noCPT
O=C(N/N=C/c1cccs1)c1c[nH]c2ccccc12	?	-3%	-1%	-10	4%	12µM*
c1ccc(CSc2nnc(-c3cccs3)n2Cc2ccco2)cc1	?	-19%	2%	-67*	0%	?
O=C(CSc1nccn1C1CCCC1)Nc1ccc(C(F)(F)F)cc1	?	-42%	·	·	-25%	?
CCCCN(CC)S(=O)(=O)c1ccc(C(=O)N(CCCN(C)C)c2nc3cc(C)cc(C)c3s2)cc1	?	-178%	-19%	-178*	?	23µM*
CCNC(=O)c1ccc(=O)n(Cc2ccc(Cl)cc2Cl)c1	-19%	1%	-5%	13	-1%	-25%
Cc1ccc(S(=O)(=O)CC2CSc3nc4ccccc4n32)cc1 (stereo unspecified)	1.8µM*	2%	-1%	-3	-15%	1.8µM*
O=C(Nc1cccc(Cl)c1)OCCN1CCN(Cc2ccccc2)CCC1=O	?	-2%	1%	-2	-15%	18µM*
O=C(CN1CCN(c2ccccn2)CC1)Nc1ccc(OC(F)(F)F)cc1	-5%	-2%	1%	-25	-15%	23µM*
C=CCN(Cc1ccc(Br)s1)C(=O)c1ccc(OCc2c(C)noc2C)cc1	?	-7%	·	-11	-4%	16µM*
CCc1ccccc1NC(=O)Cn1c(=O)n(C(C)C)c(=O)c2oc3ccccc3c21	-22%	-10%	·	·	?	?
CCOC(=O)c1cc2c(=O)n3ccccc3nc2n(CCOC)c1=NC(=O)c1cc2ccccc2o1	-18%	-17%	·	·	7%	-2%
CC(C)(C)c1cc(C(=S)N2CCCC2)cc(C(C)(C)C)c1O	?	-11%	-4%	-15	-2%	?
CCOC(=O)c1cc(S(=O)(=O)N2CCN(c3cc(Cl)ccc3C)CC2)[nH]n1	12µM*	-39%	·	·	?	?
CCNc1ncc2nc(-c3cccs3)c(=O)n(CCC#N)c2n1	-17%	·	·	·	·	-13%
O=C(NCCNC(=O)c1cnccn1)c1ccc(Cl)c(Cl)c1	1%	10%	-16%	34	10%	-29%
CCCNC(=O)Cn1sc2nc(C)cc(C)c2c1=O	3.7µM*	1%	-2%	?	7%	4.1µM*
